Results filed as inconclusive are left out. Calls of active or inactive are those of the source. Unless noted, calls come from the whole dose curve; as a rule, active = well fitted curve in the direction sought with a large enough effect; inconclusive = small, poorly fitted or top-dose-only effect, or another doubt; inactive = no such curve, though single readings can be large; an effect the other way counts as inactive or inconclusive.
Assays:
[1] = qHTS profiling of the MIPE4 collection as inhibitors of Plasmodium falciparum (3D7) proliferation (AID 743344; call rule not given here;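 note: scaled between DMSO vehicle wells and 0.29 µM artemisinin as full inhibition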); settings: P. falciparum 3D7 in erythrocytes, SYBR Green DNA fluorescence, 72 h; at 28.5 µM unless noted
In short: (§1)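 Parasite DNA was quantified by SYBR Green I fluorescence (ex 485, em 535 nm) after overnight lysis in saponin/Triton buffer at room temperature. Cultures at 0.3% parasitemia and 2.5% hematocrit were first exposed to compound for 72 h at 37 C; signals were normalised to artemisinin (0.29 uM) and vehicle wells.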

[2] = qHTS profiling of the MIPE4 collection as inhibitors of Plasmodium falciparum (DD2) proliferation (AID 743345; call rule not given here); settings: P. falciparum Dd2 in erythrocytes, SYBR Green DNA, 72 h; at 28.5 µM unless noted
In short: as §1

[3] = qHTS profiling of the MIPE4 collection as inhibitors of Plasmodium falciparum (DD2) proliferation (Rep 2) (AID 743346; call rule not given here); settings: P. falciparum Dd2 in erythrocytes, SYBR Green DNA, 72 h; at 28.5 µM unless noted
In short: as §1

[4] = qHTS profiling of the MIPE4 collection as inhibitors of Plasmodium falciparum (HB3) proliferation (AID 743347; call rule not given here;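 note: plate controls were DMSO vehicle wells for no effect and artemisinin wells for full effect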); settings: P. falciparum HB3 in erythrocytes, SYBR Green DNA, 72 h; at 28.5 µM unless noted
In short: as §1

[5] = High-throughput drug toxicity screening in the BPDCN cell line Gen2.2 (AID 1224824; call rule not given here); settings: Gen2.2 BPDCN cells; at 45.8 µM (top of the series) unless noted
In short: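 Gen2.2 cells, 500 per well in phenol red-free RPMI with 10% FBS, exposed to compounds 48 h at 37 C, 5% CO2; viability by CellTiter-Glo luminescence. Percent activity scaled to DMSO (100%) and 9.2 uM bortezomib final (0%).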

[6] = qHTS assay for measurement of the activity of small molecule inhibitors on Zika virus induced Caspase-3 activity in human iPSC derived neural progenitor cells (hNPCs) (AID 1224857); note: nearly all actives have a fitted effect of over 65% in size; note: potency is the fitted concentration of half-maximal effect
In short: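 Caspase-3/7 induction by a 6-hour ZIKV infection was quantified with a luminescent Caspase-Glo 3/7 reagent incubated 30 minutes at room temperature. Compounds were preincubated with hNPCs for 1 hour; inhibition was calculated against uninfected and infected control wells.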

[7] = qHTS assay for measurement of the activity of small molecule inhibitors on Zika virus induced Caspase-3 activity in human astrocytoma cells (AID 1224859);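 note: plate controls were ZIKV-infected untreated cells for no effect and uninfected cells for full effect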
In short: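 In SNB-19 cells plated at 250 cells/well and grown 16-20 h, compounds were applied 1 h before ZIKV (2 FFU/cell). Six hours later caspase-3/7 luminescence was recorded.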

[8] = qHTS Screen of the MIPE 4.0 Collection Against Ewings Sarcoma (TC32) (AID 1259256); note: nearly all actives have a fitted effect of over 45% in size; note: potency is the fitted concentration of half-maximal effect
In short: (§2)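 Viability screen: 48 h incubation at 37C, 95% humidity, 5% CO2 with serially titrated compound, followed by CellTiter-Glo readout.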

[9] = Identifying Small Molecule Inhibitors of Pancreatic Cancer Stem Cells (SN12C, Adherent) (AID 1259358);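 note: cell survival measured after 48 h of compound exposure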; note: potency is the fitted concentration of half-maximal effect
In short: (§3)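 Monolayer and spheroid cultures are compared. Spheroids form over 14 days in stem cell medium on hydrogel-coated low-attachment plates, then are exposed to compound for 48 h before CellTiter-Glo luminescence.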

[10] = Identifying Small Molecule Inhibitors of Pancreatic Cancer Stem Cells (Panc1, Spheroid) (AID 1259359); settings: Panc1 spheroid cancer stem cell viability;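 note: potency is the fitted concentration of half-maximal effect; compound exposure lasted 48 h before reading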
In short: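 Luminescent ATP readout (CellTiter-Glo) quantifies surviving cells after a 48 h drug incubation. Normalization uses DMSO wells as no inhibition and media-only wells as full inhibition; bortezomib served as positive control.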

[11] = Identifying Small Molecule Inhibitors of Pancreatic Cancer Stem Cells (A278, Adherent) (AID 1259361);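 note: viability read after 48 h compound exposure; nearly all actives have a fitted effect of over 35% in size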;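 for viability (% of control): 100% = DMSO-treated cells and 0% = cell-free media-only wells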
In short: as §3

[12] = Identifying Small Molecule Inhibitors of Pancreatic Cancer Stem Cells (Panc1, Adherent) (AID 1259362); settings: Potency: viability; note: potency is the fitted concentration of half-maximal effect;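 for viability, % of control: compound exposure lasted 48 h before the viability read; plate controls were DMSO-treated cells for no effect and cell-free media wells for full effect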
In short: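 Viability is scored by CellTiter-Glo luminescence 48 h after dosing, expressed as percent activity against vehicle and no-cell references. Spheroid formats rely on cells cultured 14 days in stem cell media beforehand.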

[13] = P-glycoprotein substrates identified in KB-3-1 adenocarcinoma cell line, qHTS therapeutic library screen (AID 1346986); note: nearly all actives have a fitted effect of over 60% in size
In short: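 Viability by CellTiter-Glo after 72 h compound exposure at 37 degree C, 5% CO2. Cytotoxic call: curve class -1.1 to -2.4, maximum response >50%, AC50 < 10 uM, compared across KB-3-1 and P-gp-overexpressing KB-8-5-11.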

[14] = P-glycoprotein substrates identified in KB-8-5-11 adenocarcinoma cell line, qHTS therapeutic library screen (AID 1346987); note: nearly all actives have a fitted effect of over 65% in size
In short: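 Human cervical adenocarcinoma KB-8-5-11 cells, selected in colchicine to over-express P-gp and assayed without it, were exposed for 72 h to titrated compounds. An ATP-based luminescent viability signal gave AC50.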

[15] = High-throughput drug toxicity screening in the BPDCN cell line Cal-1 (AID 1224825; call rule not given here); settings: Cal-1 BPDCN cell viability, qHTS; at 45.8 µM (top of the series) unless noted
In short: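 CellTiter-Glo luminescence after 48 h compound exposure; percent activity scaled with DMSO as 100% and bortezomib (9.2 uM final) as 0%. Cal-1 cells seeded at 500/well in RPMI, 10% FBS, no phenol red.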

[16] = qHTS Screen of the MIPE 4.0 Collection Against Ewings Sarcoma (TC71) (AID 1259253); note: nearly all actives have a fitted effect of over 40% in size; note: potency is the fitted concentration of half-maximal effect
In short: as §2

[17] = qHTS Screen of the MIPE 4.0 Collection Against Ewings Sarcoma (EW8) (AID 1259255); note: nearly all actives have a fitted effect of over 35% in size; note: potency is the fitted concentration of half-maximal effect;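 for viability: 100% = DMSO-treated cells and 0% = medium-only wells without cells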
In short: as §2

[18] = qHTS Screen of the MIPE 4.0 Collection Against Ewings Sarcoma (RDES) (AID 1259252); note: nearly all actives have a fitted effect of over 35% in size; note: potency is the fitted concentration of half-maximal effect
In short: as §2

Row | Structure (SMILES) | parasite growth, % of DMSO control [1] [%] | parasite growth remaining, % of DMSO control (lower = more inhibition) [2] [%] | parasite growth, % of control (lower = inhibition) [3] [%] | growth, % of control [4] [%] | cell viability, % of control (lower = more cytotoxic) [5] [%] | Potency [6] | Potency [7] | Potency [8] | Potency [9] | Potency [10] | IC50 (viability decrease) [11] | Potency [12] | Potency [13] | Potency [14] | viability (% of control) [15] [%] | Potency [16] | Potency [17] | Potency [18]
1 | O=C(O)CCC1CCC(c2cc(F)ccc2F)(S(=O)(=O)c2ccc(Cl)cc2)CC1 (centres undefined) | 66.9 | 93.8 | 51.1 | 82.6 | 8.09 | inactive | inactive | 11.8 µM (active) | inactive | 3.32 µM (active) | inactive | inactive | inactive | inactive | – | – | – | –
2 | CN1CCN(CCOc2cc(OC3CCOCC3)c3c(Nc4c(Cl)ccc5c4OCO5)ncnc3c2)CC1 | – | 8.1 | 7.87 | 6.19 | 54.1 | inactive | inactive | 29.6 µM (active) | 1.87 µM (active) | – | 20.9 µM (active) | – | – | inactive | – | – | – | –
3 | O=c1c(-c2ccc(O)cc2)coc2cc(O[C@@H]3O[C@H](CO)[C@H](O)[C@H](O)[C@H]3O)ccc12 | 91.8 | 97.7 | 85.3 | 104 | 101 | – | – | inactive | – | – | – | – | inactive | inactive | 99.8 | inactive | inactive | –
4 | O=c1c(O)c(-c2ccc(O)cc2)oc2cc(O)cc(O)c12 | 24.5 | 97.3 | 27.5 | – | 140 | – | – | – | – | – | – | – | inactive | inactive | 13.1 | 18.7 µM (active) | 11.8 µM (active) | 16.6 µM (active)
5 | CC(=Cc1ccccc1)C=C1SC(=S)N(CC(=O)O)C1=O | 92.1 | – | 81.2 | 98.1 | 124 | – | inactive | inactive | – | – | – | – | – | inactive | – | inactive | inactive | inactive
6 | CC=CCC(C)C(O)C1C(=O)NC(CC)C(=O)N(C)CC(=O)N(C)C(CC(C)C)C(=O)NC(C(C)C)C(=O)N(C)C(CC(C)C)C(=O)NC(C)C(=O)NC(C)C(=O)N(C)C(CC(C)C)C(=O)N(C)C(CC(C)C)C(=O)N(C)C(C(C)C)C(=O)N1C (centres undefined) | 5.34 | 6.98 | 13.2 | 4.04 | 8.39 | – | – | inactive | – | – | – | – | – | – | – | – | – | –
7 | O=c1c(-c2ccc(O)cc2)coc2cc(OC3O[C@H](CO)[C@H](O)[C@H](O)[C@H]3O)cc(O)c12 (some centres undefined) | 57 | 88.8 | 65.7 | – | 74.8 | – | – | 10.5 µM (active) | – | – | – | – | – | – | 37.3 | 7.43 µM (active) | 18.7 µM (active) | 3.72 µM (active)
8 | O=C(CCN1CCN(C(=O)OCc2cc(Cl)cc(Cl)c2)CC1)c1ccc2[nH]c(=O)oc2c1 | – | – | 85 | – | 231 | 20.9 µM (active) | – | inactive | – | – | – | – | – | inactive | – | inactive | inactive | inactive
9 | COc1ccc(Cc2nccc3cc(OC)c(OC)cc23)cc1OC | 5.44 | 11.3 | 18.7 | 2.71 | 47.4 | – | – | 23.5 µM (active) | – | – | – | – | – | – | 96.9 | 18.7 µM (active) | – | 20.9 µM (active)
10 | c1ccc2c(-c3cnn4cc(-c5ccc(N6CCNCC6)cc5)cnc34)ccnc2c1 | – | – | 6.79 | – | 3.03 | inactive | inactive | inactive | 26.4 µM (active) | 26.4 µM (active) | 23.5 µM (active) | 20.9 µM (active) | – | – | – | – | inactive | –
11 | Cc1ccccc1C(C(=O)NC1CCCCC1)N(C(=O)Cn1ccnc1C)c1cccc(F)c1 (centres undefined) | 103 | – | 25.9 | 271 | 125 | – | inactive | 8.33 µM (active) | – | – | – | – | – | inactive | – | – | inactive | inactive
12 | COc1ccc(Cc2ccc(NC(N)=O)cc2)cc1-c1cccc(Cl)c1 | 61.7 | 89.9 | 38.4 | 69.6 | 234 | inactive | inactive | 23.5 µM (active) | – | – | – | – | – | inactive | – | 18.7 µM (active) | – | –
13 | O=C(Nc1c(Cl)cncc1Cl)c1ccc(OC(F)F)c(OCC2CC2)c1 | 109 | 100 | 67.9 | – | 134 | inactive | inactive | – | – | – | – | – | inactive | inactive | – | – | inactive | –
14 | O=C(O)c1ccc(-c2cc3cccnc3c(-c3ccc4nonc4c3)n2)cc1 | – | 53.9 | 37.1 | 3.01 | 30.2 | inactive | inactive | 26.4 µM (active) | inactive | – | inactive | – | – | – | – | – | – | –
15 | CN[C@@H](C)C(=O)N[C@H]1CN(C(=O)CC(C)C)CC[C@H]2CC[C@@H](C(=O)NC(c3ccccc3)c3ccccc3)N2C1=O | – | 55 | 27.9 | 72.2 | 19.5 | inactive | inactive | – | – | – | – | – | – | inactive | – | – | inactive | –
16 | CN1[C@@H]2CCC[C@@H]1CC(NC(=O)c1nn(C)c3ccccc13)C2 (some centres undefined) | – | – | – | – | 97.5 | – | – | – | – | – | – | – | – | inactive | 105 | – | – | –
17 | C=C1C(=O)[C@@]23C(CC[C@@H]1[C@H]2O)[C@@]12CO[C@]3(O)[C@@H](O)[C@@H]1C(C)(C)CC[C@@H]2O (some centres undefined) | 33.5 | 75.5 | 18.4 | 5.26 | 2.66 | – | inactive | 5.26 µM (active) | – | – | – | – | – | – | – | 6.62 µM (active) | 4.18 µM (active) | 7.43 µM (active)
18 | O=C(OCC#CCSc1nnc(-c2cccc3ccccc23)o1)c1cc2ccccc2s1 | 49.1 | 83 | 64.2 | 44.7 | 91.8 | inactive | inactive | – | – | – | – | – | – | inactive | – | – | inactive | –
